PubChem BioAssay (NCATS)
Where “and” joins values, the source holds several entries; their conditions need not be identical. Identical values can stand only once. Results filed as inconclusive are left out. Calls of active or inactive are those of the source. The call rests on the fitted dose curve; in most records, active means well fitted inhibition curve with a large enough effect; inconclusive means small, poorly fitted or top-dose-only effect; inactive means flat fitted curve, though single readings scatter.

Assays:
[1] = Drug repurposing screens with cells derived from glioblastoma tumor samples (AID 1345199); details: GBM patient neurospheres viability, ATP luminescence, 48 h; further: nearly all actives have a fitted effect of over 40% in size
In short: (§1)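 Four patient lines of CD133+ GBM neurospheres were screened at several concentrations; hits were retested in those lines plus three slower-growing GBM lines, using 48-hour treatment and ATP-based viability.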

astro = control astrocytes; assay: as above; details: viability, ATP luminescence, 48 h; series mostly up to 45.9 µM
In short: as §1

[2] = at 45.9 µM (top of the series), tumour line B
[3] = at 45.9 µM (top of the series), tumour line D
[4] = at 46 µM (top of the series), tumour line A
[5] = at 46.1 µM (top of the series), tumour line C
[6] = at 20 µM (top of the series), tumour line C
[7] = at 21.2 µM (top of the series), tumour line B
[8] = at 21.2 µM (top of the series), tumour line D
[9] = at 21.3 µM (top of the series), tumour line A
On the % scale 0 is the no-effect control and ±100 the full control effect; potency means the concentration at half of the fitted maximal effect.

C[S+](C)CCC(N)C(=O)O (stereo not given)
inactive: activity, negative = cell killing [1, 2] -1.5% | activity, negative = cell killing [1, 3] -4.21% | activity, negative = cell killing [1, 4] -14.6% | activity, negative = cell killing [1, 5] -27.3% | Potency (astro)

Nc1nc(/C(=C/CC(=O)O)C(=O)N[C@@H]2C(=O)N3C(C(=O)O)=CCS[C@H]23)cs1
inactive: activity, negative = cell killing [1, 2] -0.0909% | activity, negative = cell killing [1, 3] -11.4% | activity, negative = cell killing [1, 4] 12.2% | activity, negative = cell killing [1, 5] 20.6% | Potency (astro)

CCCCC[C@H](O)/C=C/[C@@H]1[C@H]2C/C(=C/CCCC(=O)O)O[C@H]2C[C@H]1O
inactive: activity, negative = cell killing [1, 2] -2.96% | activity, negative = cell killing [1, 3] 0.816% | activity, negative = cell killing [1, 4] -14.4% | activity, negative = cell killing [1, 5] -18.7% | Potency (astro)

CO/N=C(\C(=O)N[C@@H]1C(=O)N2C(C(=O)O)=CCS[C@H]12)c1csc(N)n1
inactive: activity, negative = cell killing [1, 2] -10.9% | activity, negative = cell killing [1, 3] -17.7% | activity, negative = cell killing [1, 4] -10.3% | activity, negative = cell killing [1, 5] -14% | Potency (astro)

CC(CC=O)CCCC(C)(C)O (stereo not given)
inactive: activity, negative = cell killing [1, 2] -11.5% | activity, negative = cell killing [1, 3] -18.7% | activity, negative = cell killing [1, 4] -27.2% | activity, negative = cell killing [1, 5] -24.1% | Potency (astro)

CC(CNC(=O)c1cccnc1)NC(=O)c1cccnc1 (stereo not given)
inactive: activity, negative = cell killing [1, 2] -10.6% | activity, negative = cell killing [1, 3] -9.97% | activity, negative = cell killing [1, 4] -56.9% | activity, negative = cell killing [1, 5] -14.1% | Potency (astro)

CC[C@@H](C)[C@H](N)C(=O)O
inactive: activity, negative = cell killing [1, 2] -5.93% | activity, negative = cell killing [1, 3] -17.3% | activity, negative = cell killing [1, 4] -37.7% | activity, negative = cell killing [1, 5] -13.6% | Potency (astro)

S=C=Nc1ccc(N=C=S)cc1
inactive: activity, negative = cell killing [1, 2] -4.92% | activity, negative = cell killing [1, 3] -5.1% | activity, negative = cell killing [1, 4] -24.5% | activity, negative = cell killing [1, 5] -6.65% | Potency (astro)

CC(=O)[C@@]1(O)CC[C@H]2[C@@H]3C=C(Cl)C4=CC(=O)[C@@H]5C[C@@H]5[C@]4(C)[C@H]3CC[C@@]21C
inactive: activity, negative = cell killing [1, 2] -14.4% | activity, negative = cell killing [1, 3] -9.17% | activity, negative = cell killing [1, 4] -35.1% | activity, negative = cell killing [1, 5] -13.6% | Potency (astro)

C[C@H](N)C(=O)N[C@@H](C)P(=O)(O)O
inactive: activity, negative = cell killing [1, 2] -6.14% | activity, negative = cell killing [1, 3] -11.2% | activity, negative = cell killing [1, 4] -15.6% | activity, negative = cell killing [1, 5] -19.1% | Potency (astro)

O=C1c2ccccc2CN2C(=O)c3ccccc3CN12
inactive: activity, negative = cell killing [1, 2] -20.4% | activity, negative = cell killing [1, 3] -5.7% | activity, negative = cell killing [1, 4] -23.1% | activity, negative = cell killing [1, 5] -20% | Potency (astro)

CC(=O)NCCCS(=O)(=O)O
inactive: activity, negative = cell killing [1, 2] -1.38% | activity, negative = cell killing [1, 3] -1.99% | activity, negative = cell killing [1, 4] -10.5% | activity, negative = cell killing [1, 5] -6.16% | Potency (astro)

O=[n+]1ccn([O-])c2ccccc21
inactive: activity, negative = cell killing [1, 2] -6.39% | activity, negative = cell killing [1, 3] -13.6% | activity, negative = cell killing [1, 4] -22.5% | activity, negative = cell killing [1, 5] -17% | Potency (astro)

C[C@@H]1O[C@@H]1P(=O)(O)O
inactive: activity, negative = cell killing [1, 2] -9.49% | activity, negative = cell killing [1, 3] -16.5% | activity, negative = cell killing [1, 4] -24.5% | activity, negative = cell killing [1, 5] -7.45% | Potency (astro)

O=C1/C(=C\c2cccs2)CCC/C1=C\c1cccs1
inactive: activity, negative = cell killing [1, 2] -19.7% | activity, negative = cell killing [1, 3] -28.6% | activity, negative = cell killing [1, 5] -23.9% | Potency (astro)
active: Potency ([1]; tumour line A) 25.1 µM

CC(C)C[C@H](NC(=O)[C@@H](COC(C)(C)C)NC(=O)[C@H](Cc1ccc(O)cc1)NC(=O)[C@H](CO)NC(=O)[C@H](Cc1c[nH]c2ccccc12)NC(=O)[C@H](Cc1cnc[nH]1)NC(=O)[C@@H]1CCC(=O)N1)C(=O)N[C@@H](CCCN=C(N)N)C(=O)N1CCC[C@H]1C(=O)NNC(N)=O
inactive: activity, negative = cell killing [1, 2] -16.4% and -7.35% | activity, negative = cell killing [1, 3] -27.1% and -14% | activity, negative = cell killing [1, 4] -28.3% and -17.4% | activity, negative = cell killing [1, 5] -8.14% and 8.02% | Potency (astro)

O=C(NCCNCC(O)COc1ccc(O)cc1)N1CCOCC1 (stereo not given)
inactive: activity, negative = cell killing [1, 2] -5.84% | activity, negative = cell killing [1, 3] -3.52% | activity, negative = cell killing [1, 4] -55.7% | activity, negative = cell killing [1, 5] -0.52% | Potency (astro)

CN1C(=O)OC(C)(C)C1=O
inactive: activity, negative = cell killing [1, 6] -9% | activity, negative = cell killing [1, 7] 0.292% | activity, negative = cell killing [1, 8] -3.8% | activity, negative = cell killing [1, 9] -18.7% | Potency (astro)

CO[C@H]1C[C@H](O[C@H]2[C@H](C)[C@@H](O[C@@H]3O[C@H](C)C[C@H](N(C)C)[C@H]3O)[C@@H](C)C[C@]3(CO3)C(=O)[C@H](C)[C@@H](O)[C@@H](C)[C@@H](C)OC(=O)[C@@H]2C)O[C@@H](C)[C@@H]1O
inactive: activity, negative = cell killing [1, 6] -8.16% | activity, negative = cell killing [1, 7] -0.194% | activity, negative = cell killing [1, 8] -29.4% | activity, negative = cell killing [1, 9] -24% | Potency (astro)

CC(C)(C)CC(C)(C)c1cc(Cc2cc(C(C)(C)CC(C)(C)C)cc(-n3nc4ccccc4n3)c2O)c(O)c(-n2nc3ccccc3n2)c1
inactive: activity, negative = cell killing [1, 2] -3.94% | activity, negative = cell killing [1, 3] -1.11% | activity, negative = cell killing [1, 4] -36.5% | activity, negative = cell killing [1, 5] -23.5% | Potency (astro)

CCCC(=O)Nc1c(I)cc(I)c(CC(CC)C(=O)O)c1I (stereo not given)
inactive: activity, negative = cell killing [1, 2] -12.8% | activity, negative = cell killing [1, 3] 14.7% | activity, negative = cell killing [1, 4] -17.5% | activity, negative = cell killing [1, 5] -13.2% | Potency (astro)

CCOC(=O)c1cc(-c2ccccc2)nc2ccc(C)cc12
active: Potency ([1]; tumour line A) 12.6 µM
inactive: activity, negative = cell killing [1, 2] -20.9% | activity, negative = cell killing [1, 3] 9.36% | activity, negative = cell killing [1, 5] -13.3% | Potency (astro)
